PubChem BioAssay AID1345085 (National Center for Advancing Translational Sciences (NCATS), 2018)
Inconclusive results are not listed. Active and inactive are the calls of the source. Calls come from the whole dose curve; as a rule, active = well fitted cell-killing curve with a large enough effect; inconclusive = small, poorly fitted or top-dose-only effect, or effect the other way; inactive = no such curve, though single readings can be large or run the other way.
% is set by controls: 0 for no effect and ±100 for the full control effect; potency is the fitted concentration of half-maximal effect.
Note: nearly all actives have a fitted effect of over 55% in size.

What follows are compounds tested on Hek293T (assay: Confirmatory qHTS for gynecologic anti-cancer compounds from libraries of approved drugs and bioactive compounds). Conditions: gynecologic cancer cell panel viability, ATPlite luminescence, 48 h; series mostly up to 57.6 µM.
From the text: National Center for Advancing Translational Sciences [NCATS] Assay Overview: Chemotherapeutic drug responses vary from cancer to cancer and from patient to patient. These variations could be caused by a number of factors including patient genomic background, tumor mutations, tumor heterogeneity, and aspects of drug treatment. Chemotherapeutic drug resistance is also a common issue and can lead to ineffective treatment and patient death. Here we have profiled the cell killing effects of thousands of compounds to characterize the responses in three gynecological cancers, identify cancer-selective compounds, and understand the diversity of responses to these compounds from pan-cancer suppressors to single cell line selective compounds. In this assay, we screened a 7,914 compound drug library that included approved drug and bioactive compounds in six ovarian, three cervical, and two placental cancer cell lines using the ATPlite assay for cell viability. ATPlite is a luminescence based assay reliant on the conversion of a luciferase substrate to light in the presence of ATP. As a cytotoxic compound will suppress growth and decrease the number of cells, the concentration of ATP will decrease, and less light signal will be detected in the well. Hits were selected from the primary screen for follow-up confirmation. For the confirmation screens, the ovarian cancer cell lines included CAOV-3, SK-OV-3, SW 626, ES-2, PA-1, and TOV-21G. The cervical cancer cell lines included HeLa, Ca Ski, and C-33 A. The placental cancer cell lines included JEG-3 and JAR. HEK 293T cells were used as the control cell line to determine the selectivity index. The ATPlite assay was used to determine the IC50 values.
Assay Protocol Summary: 1,000 cells in 4 uL of media were dispensed into white, solid bottom 1536-well plates using a Multidrop Combi (Thermo Scientific). The Assay plates were incubated for 16 hours at 37 C with 5% CO2 in assay plates, followed by the addition of 23 nL of DMSO or drug dissolved in DMSO. . Each compound was assayed in 11 concentrations (1:3 dilution) from 57.5 uM to 0.977 nM, using the automated Wako 1536 Pin Tool workstation and incubated at 37 C with 5% CO2 48 hours. 4 uL of ATPlite, the ATP monitoring reagent, was then added to the each well of the assay plates using the Multidrop Combi reagent dispenser followed by incubation for 15 minutes at room temperature. The resulting luminescence was measured using the ViewLux plate reader.
With COC(C(=O)N1Cc2[nH]nc(NC(=O)c3ccc(N4CCN(C)CC4)cc3)c2C1)c1ccccc1 (stereo not given) the Potency was “inactive”. For COc1ccc2c(c1)c(CC(=O)O)c(C)n2C(=O)c1ccc(Cl)cc1, the Potency was “inactive”. With NC(=O)Nc1cc(-c2cccc(F)c2)sc1C(=O)NC1CCCNC1 (stereo not given) the Potency was 0.273 µM (active). O=c1[nH]c(=O)n([C@H]2C[C@H](O)[C@@H](CO)O2)cc1F was tested, and the Potency was 1.37 µM (active). In the case of CC(C)c1nn(-c2c(Cl)cccc2Cl)c2nc(Cc3ccc(OCCO)cc3)[nH]c(=O)c12, the Potency was 0.0306 µM (active). In the case of Cc1ccc(C(=O)Nc2ccc(Oc3cc4cnn(C)c4cc3-c3cn[nH]c3)c(F)c2)c(=O)n1-c1ccc(F)cc1, the Potency was 1.93 µM (active). For Nc1ccc(-c2ccc3ncc4ccc(=O)n(-c5cccc(C(F)(F)F)c5)c4c3c2)cn1, the Potency was 0.0544 µM (active). In the case of O=C(c1ccc(F)c(F)c1Nc1ccc(I)cc1F)N1CC(O)([C@@H]2CCCCN2)C1, the Potency was 24.3 µM (active). With C[C@@H](Oc1cc(-c2cnn(C3CCNCC3)c2)cnc1N)c1c(Cl)ccc(F)c1Cl the Potency was 21.7 µM (active). For CN(C)C1CCN(C(=O)c2ccc(NC(=O)Nc3nc(N4CCOCC4)nc(N4CCOCC4)n3)cc2)CC1, the Potency was 0.485 µM (active). In the case of NC(=O)c1cnc(-c2ccc(C3(N)CCC3)cc2)c(-c2ccccc2)c1, the Potency was 21.7 µM (active). CC[C@@]1(O)C(=O)OCc2c1cc1n(c2=O)Cc2cc3c(CN(C)C)c(O)ccc3nc2-1 was tested, and the Potency was 3.43 µM (active). For O=C1c2c(O)ccc(O)c2C(=O)c2c(NCCNCCO)ccc(NCCNCCO)c21, the Potency was 0.863 µM (active). In the case of CCC1C(=O)N(C)c2cnc(Nc3ccc(C(=O)NC4CCN(C)CC4)cc3OC)nc2N1C1CCCC1 (stereo not given), the Potency was 0.0193 µM (active). In the case of Cc1ccccc1C(OCCN(C)C)c1ccccc1 (stereo not given), the Potency was “inactive”. With FC(F)(F)c1ccc(/C=C/c2nc(COc3ccc(CCCCn4ccnn4)cc3)co2)cc1 the Potency was 0.0193 µM (active). With CN(c1nccc(=O)[nH]1)C1CCN(c2nc3ccccc3n2Cc2ccc(F)cc2)CC1 the Potency was “inactive”. In the case of Cc1[nH]c2ccccc2c1CCNCc1ccc(/C=C/C(=O)NO)cc1, the Potency was 0.193 µM (active). For CCCC(Nc1nc(-c2ccc(NC(=O)NCC)c(OC)c2)ncc1C)c1cccnc1 (stereo not given), the Potency was “inactive”. In the case of CCN[C@H]1C[C@H](C)S(=O)(=O)c2sc(S(N)(=O)=O)cc21, the Potency was “inactive”. With NCCOc1cc(C(=O)Nc2cc(OCCN)c3ccccc3n2)nc(C(=O)Nc2cc(OCCN)c3ccccc3n2)c1 the Potency was “inactive”. In the case of Cc1ccc(C(=O)Nc2ccc(CN3CCN(C)CC3)c(C(F)(F)F)c2)cc1C#Cc1cnc2[nH]ncc2c1, the Potency was 21.7 µM (active). For Cc1csc(NC(=O)c2sc3nc4c(c(C(F)(F)F)c3c2N)CCC4)n1, the Potency was 0.769 µM (active). In the case of COCCOc1nc(-c2ccc(Cl)c(Cl)c2)n(-c2ccc(NC(=O)CCl)cc2)n1, the Potency was 12.2 µM (active). With CCCCc1oc2ccccc2c1C(=O)c1cc(I)c(OCCN(CC)CC)c(I)c1 the Potency was 79.4 µM (active). CCN(CC)CCNC(=O)c1c(C)[nH]c(/C=C2\C(=O)Nc3ccc(F)cc32)c1C was tested, and the Potency was 31.6 µM (active). With Cc1ccc(-n2[nH]c(C)c(N=Nc3cccc(-c4cccc(C(=O)O)c4)c3O)c2=O)cc1C the Potency was “inactive”. In the case of CN1CCN(c2cccc(Nc3nc4c(-c5ccc(S(C)(=O)=O)cc5)cccn4n3)c2)CC1, the Potency was “inactive”. For CC(C)C[C@H](NC(=O)[C@H](CCc1ccccc1)NC(=O)CN1CCOCC1)C(=O)N[C@@H](Cc1ccccc1)C(=O)N[C@@H](CC(C)C)C(=O)[C@@]1(C)CO1, the Potency was 3.43 µM (active). With CC(=O)O[C@H]1C(=O)[C@@]2(C)[C@H]([C@H](OC(=O)c3ccccc3)[C@]3(O)C[C@H](OC(=O)[C@H](O)[C@@H](NC(=O)c4ccccc4)c4ccccc4)C(C)=C1C3(C)C)[C@]1(OC(C)=O)CO[C@@H]1C[C@@H]2O the activity change, negative = viability loss was 4.91% [at 10.7 µM] (inactive). In the case of CC[C@@]1(O)C(=O)OCc2c1cc1n(c2=O)Cc2c-1nc1ccccc1c2/C=N/OC(C)(C)C, the Potency was 0.172 µM (active). COc1cc(N2CCC(N3CCN(C)CC3)CC2)ccc1Nc1ncnc(Nc2ccccc2S(=O)(=O)C(C)C)n1 was tested, and the Potency was 21.7 µM (active). In the case of Cn1c(=O)c(-c2c(Cl)cccc2Cl)cc2cnc(Nc3cccc(C(=O)O)c3)nc21, the Potency was “inactive”. In the case of O=C(/C=C/c1cccc(S(=O)(=O)Nc2ccccc2)c1)NO, the Potency was 1.88 µM (active). CN1CCCC(n2nc(Cc3ccc(Cl)cc3)c3ccccc3c2=O)CC1 (stereo not given) was tested, and the Potency was 17.2 µM (active). Cc1ccc(C(=O)N(CCCN)C(c2nc3cc(Cl)ccc3c(=O)n2Cc2ccccc2)C(C)C)cc1 (stereo not given) was tested, and the Potency was 0.0061 µM (active). For CC(Oc1cc(-n2cnc3ccc(CN4CCN(C)CC4)cc32)sc1C(N)=O)c1ccccc1C(F)(F)F (stereo not given), the Potency was 24.3 µM (active). With Cc1cc(Nc2nc(N[C@@H](C)c3ncc(F)cn3)ncc2Cl)n[nH]1 the Potency was “inactive”. In the case of Cc1ccn(-c2ccc(-c3ncco3)cc2)c(=O)c1-c1ccc2nc(N)ncc2c1, the Potency was “inactive”. For CCC(=O)N1CCN(c2ccc(-n3c(=O)ccc4cnc5ccc(-c6cnc7ccccc7c6)cc5c43)cc2C(F)(F)F)CC1, the Potency was 0.0498 µM (active).
